Test results from PubChem BioAssay AID624256 (NMMLSC, 2012).
Among all 360,000 compounds or so, about 3,700 (1%) were called active. Roughly 2% stayed inconclusive and do not appear here.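 The calls were made as follows: active = normalized GFP-positive differentiation at or above the plate's own cutoff, the solvent-only control mean plus 3 SD; inconclusive = no clear call, values can overlap the other calls; inactive = the rest.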 This excerpt belongs to a sample that is enriched for actives.

assay: HoxA9-arrested leukemia cell differentiation promoters – flow cytometry, MLPCN library, primary screen (AID 624256); details: ER-HoxA9 myeloid progenitors, lysozyme-GFP differentiation, at 10 µM; GFP+ MAC1+ double positive: measured here: differentiation confirmed by MAC1 staining, stronger effect = higher value; normalized GFP-positive differentiation: stronger effect = higher value;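 as to GFP+ MAC1+ double positive: cells exposed to compound for four days before flow analysis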;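 as to normalized GFP-positive differentiation: cells exposed to compound for four days before flow analysis; 0% = DMSO wells and 100% = fulvestrant positive control at 5 µM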

| Structure (SMILES) | GFP+ MAC1+ double positive [%] | normalized GFP-positive differentiation | outcome |
| --- | --- | --- | --- |
| O=C(C[n+]1ccc2c(c1)nnn2-c1ccccc1)c1ccc(Cl)cc1 | 0.8 | 63.4% (active) |  |
| OC(c1ccccc1)c1nc(-c2cnc3ccccc3c2)cs1 (stereo not drawn) | 0.6 |  | inactive |
| Cc1cccn2c(=O)c(C=O)c(Nc3ccc(S(N)(=O)=O)cc3)nc12 | 0.8 |  | inactive |
| Cc1cc(C)c2nc3nc(C)cc(C)c3c(N)c2c1 | 2.1 | 151% (active) |  |
| Cc1ccc(S(=O)(=O)N2[C@@H](Cc3ccccc3)CO[C@H]2CC(=O)OCc2ccccc2)cc1 | 5.9 |  | inactive |
| CCCCCCN1CCN(C2CN(Cc3cn(CCCCCC)nn3)S(=O)(=O)C2)CC1 (stereo not drawn) | 0.5 |  | inactive |
| CCOC(=O)C1C(C)C(C(C)(C)C)N(S(=O)(=O)c2ccc(C)cc2)C1c1ccccc1 (stereo not drawn) | 2.4 |  | inactive |
| COc1ccc(COC[C@H](CC(C)C)N2CCN(C(=O)c3cccc(C(F)(F)F)c3)CCC2=O)cc1 | 0.4 |  | inactive |
| CC(C)NC(=O)C1(C)CCCCN1Cc1cccc(C(F)(F)F)c1 (stereo not drawn) | 1.4 |  | inactive |
| O=C(COC(=O)c1ccc(O)cc1O)NC(=O)c1ccccc1 | 0 |  | inactive |
| CCOc1ccc(CCN2C(=O)C(=O)N([C@@H](CC(C)C)CN3CCC[C@H]3CN3C(=O)C(=O)NC[C@@H]3Cc3ccccc3)C[C@@H]2CC(C)C)cc1 | 1.6 |  | inactive |
| CCOC(=O)[C@H]1Nc2ccc(Cl)cc2[C@@H]2[C@H]1C1CC(c3ccccc31)N2C(=O)OCc1ccccc1 (stereo partly drawn) | 1 |  | inactive |
| Cc1nc2cc(NC(=O)Nc3cccc(F)c3)ccc2n1C | 0.6 |  | inactive |
| C=CCC[C@@H](CCCCC)OC(=O)/C=C/[C@@H](O)[C@H](O)C[C@H](O)CC=C | 0.4 |  | inactive |
| COC(=O)[C@]12CCCCC=C1N(Cc1cccc3ccccc13)C(=O)[C@H](CC(=O)N1CCOCC1)C2 | 0.7 |  | inactive |
| Cc1ccc(S(=O)(=O)N2CC[C@H]3[C@@H](C2)C(=O)C[C@@H](c2ccccc2)N3S(=O)(=O)c2ccc(C)cc2)cc1 | 2.5 |  | inactive |
| Cc1cc(=O)oc2ccc(OCC(=O)O)cc12 | 2.2 |  | inactive |
| COC(=O)Cc1ccc(OC2(C)CCN(Cc3ccc4c(c3)OCCO4)C2)cc1 (stereo not drawn) | 2.5 |  | inactive |
| COc1cccc(CNc2nc(NCc3cccs3)nc3ccsc23)c1 | 1.5 |  | inactive |
| O=C1NC[C@H](Cc2ccc(O)cc2)N(C[C@H]2CCCN2C[C@H](Cc2ccccc2)N2C[C@H](Cc3ccccc3)N(CCc3ccccc3)C(=O)C2=O)C1=O | 1 |  | inactive |
| O=C(NCc1ccc(F)cc1F)[C@@H]1CCCN1C(=O)[C@@H]1CCCN1C(=O)c1cccc(Cl)c1 | 0.5 |  | inactive |

| Structure (SMILES) | GFP+ MAC1+ double positive [%] | normalized GFP-positive differentiation | outcome |
| --- | --- | --- | --- |
| Cc1ccc(NC(=O)C(C)OC(=O)C2CC3CCCC(C2)C3=O)cc1S(=O)(=O)N1CCOCC1 (stereo not drawn) | 0.8 |  | inactive |
| CCOC(=O)N1CCN(C(=O)C[C@@H]2C[C@@]3(C(=O)OC)CCCCC=C3N(CCC3=CCCCC3)C2=O)CC1 | 1.2 |  | inactive |
| O=C(Nc1ccc2c(c1)OCCO2)C1c2ccccc2OCC(=O)N1Cc1ccccn1 (stereo not drawn) | 1.3 |  | inactive |
| O=C(NC1CCCCC1)C(c1cc2ccccc2o1)n1c(=O)c(-c2ccco2)nc2ccccc21 (stereo not drawn) | 5.6 |  | inactive |
| NCCCNC(=S)NCCCN(Cc1ccc(Cl)cc1)c1ccc(Br)cn1 | 0.9 |  | inactive |
| COCOc1cccc(CN2CCC(C)(Oc3ccc(SC)cc3)C2)c1 (stereo not drawn) | 0.7 |  | inactive |
| O=C(NCc1cccnc1)c1cc(C2CCCN(C(=O)C3CCCCC3)C2)on1 (stereo not drawn) | 0.6 |  | inactive |
| CCOc1ccc(Cl)cc1-c1cc(C(=O)NCc2cccs2)[nH]n1 | 1.7 |  | inactive |
| NC(c1csc(NC(=O)Nc2ccccc2Oc2ccccc2)n1)c1ccccc1Cl (stereo not drawn) | 0.8 |  | inactive |
| CCC(CC)C(C(=O)NC1CCCC1)N1CCN(c2cc(C)nc3ccccc23)CC1 (stereo not drawn) | 1.2 |  | inactive |
| CCOC(=O)[C@]12CCC=C1N(Cc1cccc3ccccc13)C(=O)[C@H](CC(=O)NCc1cccc(C(F)(F)F)c1)C2 | 0.3 |  | inactive |
| O=C(Cc1ccc(-c2ccccc2)cc1)NC(c1ccccc1)c1ccccc1 | 0.3 |  | inactive |
| O=C(NCc1ccc(F)cc1)c1cc(C2CCCCN2C(=O)C2CCCCC2)on1 (stereo not drawn) | 1.3 |  | inactive |
| COC(=O)[C@@]12C[C@@H](CC(=O)NCCCCc3ccccc3)C(=O)N(Cc3ccccc3)C1=CCC(C)(C)C2 | 3.1 |  | inactive |
| CCCN1C2=C(C(=O)CCC2)C(c2ccc(O)c(Br)c2)C2=C1CCCC2=O | 3.4 | 78.6% (active) |  |
| Cc1cccc(C)c1NC(=O)COC(=O)c1ccccc1O | 0.5 |  | inactive |
| COc1ccc(NC(=O)N(C)C[C@H]2Oc3ccc(NC(=O)C4CC4)cc3C(=O)N([C@H](C)CO)C[C@@H]2C)cc1 | 1.6 | 10.4% (active) |  |
| O=C(CN1CCOC1=O)N1CCCC(Nc2ccc(F)c(F)c2)C1 (stereo not drawn) | 3.1 |  | inactive |
| COc1ccc(C2OC(CCc3ccccc3)Cc3[nH]c(=S)[nH]c(=O)c32)cc1 (stereo not drawn) | 1.5 |  | inactive |
| Cc1ccc2c(c1)c1ncn(Cc3ccc(F)cc3)c(=O)c1n2C | 2.8 | 18% (active) |  |
| CCCCNC(=O)C[C@@H]1C[C@@]2(C(=O)OCC)CCC=C2N(Cc2cccc3ccccc23)C1=O | 0.6 |  | inactive |

| Structure (SMILES) | GFP+ MAC1+ double positive [%] | normalized GFP-positive differentiation | outcome |
| --- | --- | --- | --- |
| COc1ccccc1CNC(=O)C1CCN(C(=O)[C@@H]2Cc3ccccc3CN2)CC1 | 4.9 |  | inactive |
| C=CCn1c(SCc2cccc(F)c2)nc2cc(C(=O)N3CCC(C(N)=O)CC3)ccc2c1=O | 0.5 |  | inactive |
| CN(C)CCNC(=O)/C(=C/c1cccc([N+](=O)[O-])c1)NC(=O)c1ccccc1 | 0.5 |  | inactive |
| Oc1cccc2cc(-c3ccncc3)cnc12 | 0.7 |  | inactive |
| Cc1cc(C)n(C(=O)c2ccc(C)c(S(=O)(=O)N3CCOCC3)c2)n1 | 3.4 | 11% (active) |  |
| O=C(NCc1ccccc1Cl)C(=O)NCC1CCCN1S(=O)(=O)c1cccs1 (stereo not drawn) | 0.7 |  | inactive |
| O=C(Nn1c(-c2ccc(Cl)cc2)nc2ccccc2c1=O)c1cccnc1Cl | 2.1 | 151% (active) |  |
| C[C@H]([C@@H](O)[C@@H](O)[C@@H](C)C(C)(C)C)[C@H]1CC[C@H]2C3CC[C@H]4C[C@H](OS(=O)(=O)O)[C@@H](OS(=O)(=O)O)C[C@]4(C)[C@H]3CC[C@]12C (stereo partly drawn) | 3.3 |  | inactive |
| CCOC(=O)[C@]12CCCC=C1N(CCC1=CCCCC1)C(=O)[C@H](CC(=O)NCCCCc1ccccc1)C2 | 2.2 |  | inactive |
| CC(C)C[C@H]1CNC(=S)N1C[C@H]1CCCN1C[C@H](Cc1ccc(O)cc1)N1C[C@H](Cc2ccc(O)cc2)N(CC2CCCCC2)C1=S | 1.3 |  | inactive |
| Cc1ccc(COc2ccc(/C=N/NC(=O)CN3CCCCC3)cc2)cc1 | 0.2 |  | inactive |
| CCCN(CCC)c1nc2c(C)cccn2c(=O)c1/C=C1/SC(=S)N(Cc2ccco2)C1=O | 9.4 | 389% (active) |  |
| Cc1ccc(C(NC(=O)C2CCN(CCOc3ccc(Cl)cc3Cl)CC2)c2ccccn2)cc1 (stereo not drawn) | 1.4 |  | inactive |
| Cc1cccc(-c2cnc(C(O)c3ccc4ccccc4c3)[nH]2)c1 (stereo not drawn) | 0.2 |  | inactive |
| CC(C)CN1C(=O)CN(S(C)(=O)=O)CC1(C)C(=O)NCc1ccccc1 (stereo not drawn) | 1.1 |  | inactive |
| CCS(=O)(=O)c1ccc(-c2cccc(NC(=O)c3ccc(Br)o3)c2)nn1 | 1.2 | 11.8% (active) |  |
| Cc1ccc(Nc2cc(C)nc3c(C)ccc([N+](=O)[O-])c23)cc1 | 8.4 | 156% (active) |  |
| CCOC(=O)[C@]12CCCC=C1N(CCC1=CCCCC1)C(=O)[C@H](CC(=O)NCCCOC)C2 | 2.8 |  | inactive |
| Cc1ccc(C2=CSC3=NS(=O)(=O)CCN23)cc1C | 4.9 | 25% (active) |  |
| CN(CCOc1ccccc1)C(=O)c1cc(-c2ccco2)nc2ccccc12 | 1.1 |  | inactive |
| O=C(COC(=O)c1ccccc1O)NCc1ccco1 | 0.8 |  | inactive |

| Structure (SMILES) | GFP+ MAC1+ double positive [%] | normalized GFP-positive differentiation | outcome |
| --- | --- | --- | --- |
| Cc1ccccc1-c1csc(C(O)c2cccc(Cl)c2)n1 (stereo not drawn) | 0.8 |  | inactive |
| CN1C(=O)[C@H]2[C@@H](C3CC3)N3C(=O)CN(Cc4ccccc4)C(=O)[C@@]3(C)[C@H]2C1=O | 1.6 |  | inactive |
| CCOP(=O)(OCC)C(Cc1ccccc1)N=C(c1ccccc1)c1ccccc1 (stereo not drawn) | 1 |  | inactive |
| COCCNC(=O)C1C(=O)Nc2ccccc2C(=O)N1c1ccc2c(c1)OCCO2 (stereo not drawn) | 3.1 |  | inactive |
| O=c1c(-c2ccc(Cl)cc2)[n+]([O-])c2ccccc2n1OCc1nc2ccccc2[nH]1 | 0.7 |  | inactive |
| Cc1cccc(CC2(O)C(=O)Nc3ccccc32)n1 (stereo not drawn) | 29.8 | 367% (active) |  |
| COc1ccc(NC(=O)/C(C#N)=C\c2cc(OC)c(OCc3ccc(C(=O)O)cc3)cc2Br)cc1 | 0.2 |  | inactive |
| CCS(=O)(=O)c1cc([N+](=O)[O-])c(Sc2ccccc2N)s1 | 1.1 | 150% (active) |  |
| Nc1c(C(=O)c2cccs2)sc2nsc(SCCN3CCCCC3)c12 | 6 | 344% (active) |  |
| Cc1cc(Br)cn2c(Cc3cccc(F)c3)c(-c3cccc(Br)c3)nc12 | 0.6 |  | inactive |
| COc1cccc2sc3cc(NCC[C@@H]4CCCN4C)ccc3c(=O)c12 | 1.3 |  | inactive |
| COc1ccc(C(C(=O)NCc2ccccc2)n2c(=O)c(-c3ccccc3)nc3ccccc32)cc1 (stereo not drawn) | 5.2 |  | inactive |
| O=C1NC(O)CCN1C1CC(O)C(CO)O1 (stereo not drawn) | 1.3 |  | inactive |
| Cc1ccc(C(=O)NC2CCCC(C)C2C)cc1S(=O)(=O)N1CCCCC1 (stereo not drawn) | 2.2 | 27.1% (active) |  |
| COc1ccc(N(CC(=O)N2CCCCCC2)S(=O)(=O)c2ccccc2)cc1 | 2.2 |  | inactive |
| CCOc1ccc(CCN2C(=S)N([C@@H](CC(C)C)CN3CCC[C@@H]3CN3C(=S)NC[C@@H]3Cc3ccc(O)cc3)C[C@@H]2CC(C)C)cc1 | 0.7 |  | inactive |
| COc1ccccc1C(=O)OCC(=O)Nc1cccc(S(=O)(=O)NC2=NCCCCC2)c1 | 1.4 |  | inactive |
| CN(C)CCCNC(=O)/C=C/c1ccc(OCc2c(F)cccc2Cl)cc1 | 0.3 |  | inactive |
| CCNC(=O)c1cc2c(c(-c3cccc(-c4cncnc4)c3)n1)[C@H](CCO)N(C(C)=O)C2 | 0.5 |  | inactive |
| CC1CCN(C(=O)c2ccc(S(=O)(=O)Cc3cc(F)ccc3F)c([N+](=O)[O-])c2)CC1 | 1 | 43.9% (active) |  |
| CC(C)CC(COCc1ccc(Cl)cc1)N1CCN(C(=O)c2ccc(C(F)(F)F)cc2)CCC1=O (stereo not drawn) | 5.1 | 7.54% (active) |  |
